HEK cytotox: Cytotoxic Profiling in HEK 293 Cell Line of Diverse Libraries Using Quantitative High-Throughput Screening | HEK 293 viability, ATP luminescence (CellTiter-Glo), 48-72 h | Potency, µM (titrated, usually from 115 µM), usual class: inhibitors | actives 6.6% (n = 94,000) | AID 1345083, 2018; further: nearly all actives have a fitted effect of over 60% in size
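Luminescence from cellular ATP, measured with CellTiter-Glo, indicates HEK 293 viability. Cells plated at 250 cells/well are treated with compound for 48 or 72 hr at 37 degree Celsius before reagent addition.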
FLuc inh-1: Firefly luciferase inhibition profiling of diverse chemical library using quantitative high-throughput screening | purified P. pyralis luciferase, luminescence, biochemical | actives 2.5% (n = 76,000) | Luciferin 4-monooxygenase (Photinus pyralis), P08659 | Potency, µM (series often up to 115 µM), hits mostly inhibitors; further: nearly all actives have a fitted effect of over 65% in size
Target sequence (P08659 whole entry, looked up): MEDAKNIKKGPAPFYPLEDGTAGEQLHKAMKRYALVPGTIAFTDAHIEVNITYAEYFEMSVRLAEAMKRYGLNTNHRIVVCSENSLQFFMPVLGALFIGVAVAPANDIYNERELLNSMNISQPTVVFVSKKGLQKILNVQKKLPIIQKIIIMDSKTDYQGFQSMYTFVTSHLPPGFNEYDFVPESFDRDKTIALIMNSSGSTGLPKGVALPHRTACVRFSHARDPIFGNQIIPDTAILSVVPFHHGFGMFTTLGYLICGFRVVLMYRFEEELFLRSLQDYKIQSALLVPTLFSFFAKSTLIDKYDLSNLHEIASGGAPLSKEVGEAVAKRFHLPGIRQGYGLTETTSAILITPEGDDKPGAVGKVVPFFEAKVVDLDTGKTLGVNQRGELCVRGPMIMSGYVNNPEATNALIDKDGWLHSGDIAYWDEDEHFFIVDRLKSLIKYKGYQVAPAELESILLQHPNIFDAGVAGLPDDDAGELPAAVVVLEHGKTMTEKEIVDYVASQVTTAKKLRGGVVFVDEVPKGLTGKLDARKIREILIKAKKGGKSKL
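FLuc 10nM, D-luciferin 10uM, ATP 10uM, Mg acetate 10mM, Tris acetate pH 7.5, Tween/BSA; cpd qHTS; enzyme added last; CCD luminescence.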
GPT2 inhibitor: Primary qHTS assay for inhibitors of Glutamate pyruvate transaminase 2 (GPT2) | Potency, µM (highest dose often 57.7 µM), hits mostly inhibitors | actives 0.25% (n = 100,000) | Alanine aminotransferase 2 (Homo sapiens), Q8TD30 | Recombinant GPT2, coupled pyruvate oxidase/HRP Amplex Red fluorescence; further: nearly all actives have a fitted effect of over 60% in size
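Inhibition is scored from Amplex Red fluorescence generated when pyruvate oxidase and HRP act on pyruvate released by GPT2. Reactions contain 10ng/uL enzyme, 250uM a-KG and 2mM L-alanine and run 30 min at room temperature.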
3T3 cytotox: Cytotoxic Profiling in NIH 3T3 Cell Line of Diverse Libraries Using Quantitative High-Throughput Screening; AID 1345082, 2018; NIH 3T3 viability, CellTiter-Glo ATP luminescence, 48-72 h; Potency, µM (titrated, usually from 96.7 µM), most hits filed as inhibitors; actives 4.3% (n = 94,000); further: nearly all actives have a fitted effect of over 55% in size
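NIH 3T3 cells at 400 cells/well received 23 nL of compound by pintool and were incubated 48 or 72 h at 37 °C. Viability was read as ATP-coupled CellTiter-Glo luminescence.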
NPR1 antag: Natriuretic polypeptide receptor (hNpr1) antagonism - Primary qHTS | actives 1.6% (n = 76,000) | Atrial natriuretic peptide receptor 1 (Homo sapiens), P16066 | Potency, µM (series often up to 46.3 µM), usual class: inhibitors | HEK293 hNpr1 GloSensor cGMP, ANP-stimulated luminescence; calls by dose curve; further: nearly all actives have a fitted effect of over 60% in size
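Compound pre-incubated 30 min at room temperature on GloSensor-loaded HEK293 cells stably carrying hNpr1 and the pGS-40F cGMP biosensor. Stimulation uses hNppA at 0.1 nM final; luminescence is taken at baseline and 20 min post-agonist.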
FLuc SDR no ATP: Firefly luciferase (FLuc-C-HiBiT) SDR gain of signal screen - without ATP | Purified FLuc-C-HiBiT, Nano-Glo HiBiT luminescence, no ATP | Potency, µM (top dose mostly 32.7 µM), most hits filed as activators | actives 7.8% (n = 1,300) | shares compounds with FLuc inh-1; further: nearly all actives have a fitted effect of over 55% in size
FLuc SDR ATP: Firefly luciferase (FLuc-C-HiBiT) SDR gain of signal screen - plus ATP; shares compounds with FLuc inh-1; purified FLuc-C-HiBiT + ATP, HiBiT complementation luminescence; Potency, µM (highest dose often 32.7 µM), usual class: activators; actives 8.7% (n = 1,300); AID 1963319, 2024;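 further: signal reports ligand binding via conformational change of the enzyme rather than luciferase catalysis; nearly all actives have a fitted effect of over 55% in size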
FLuc inh-2: Firefly luciferase (FLuc-C-HiBiT) enzymatic inhibition screen - Functional assay. AID 1963320, 2024. shares compounds with FLuc inh-1. actives 42% (n = 1,300). purified FLuc-C-HiBiT enzyme, luciferin luminescence. Potency, µM (series often up to 32.7 µM), hits mostly inhibitors; further: nearly all actives have a fitted effect of over 70% in size
Hits are given with their value; - = inactive; ? = inconclusive; . = no result given; [ ] = remark or other dose. A selection: hits, their analogues and other compounds. The true share with any hit is near 10%. Unless noted, the call rests on the fitted dose curve; in most records, active means well fitted curve in the direction sought with a large enough effect; inconclusive means small, poorly fitted or top-dose-only effect, or another doubt; inactive means no such curve, though single readings can be large; an effect the other way counts as inactive or inconclusive.

SMILES | HEK cytotox | FLuc inh-1 | GPT2 inhibitor | 3T3 cytotox | NPR1 antag | FLuc SDR no ATP | FLuc SDR ATP | FLuc inh-2
CNC(=O)c1cc(C)nc2onc(C3CCN(C(=O)c4ccc(F)cc4)CC3)c12 | - | . | . | - | . | . | . | .
Cc1cccc(CNC(=O)c2c(C)noc2-c2ccccc2Cl)c1 | ? | - | - | ? | - | . | . | .
COc1ccc(-c2cc3nc4c(c(=O)n3[nH]2)CN(C(=O)NCc2ccco2)CC4)cc1 | ? | 7.1µM | - | ? | - | ? | - | 11µM
Brc1ccccc1-c1nc(-c2ccccc2)no1 | . | . | . | . | . | - | ? | 3.5µM
CCCN1CCCC12Cc1ccccc1CN(C(C)=O)C2 (stereo not given) | ? | . | - | ? | . | . | . | .
O=C(c1ccoc1)N1CC(c2nnc(-c3ccncc3)o2)C2(CCOCC2)C1 (stereo not given) | - | - | - | - | - | . | . | .
COc1ccc(CC(=O)Nc2ccc(-c3nc4ccccc4s3)c(C)c2)cc1OC | . | . | . | . | . | - | - | -
Cc1cc(CNC(=O)CC2C=CS(=O)(=O)C2)c2[nH]c(-c3ccccc3)c(C)c2c1 (stereo not given) | 44.7µM | 6.31µM | - | 39.8µM | - | - | - | ?
CCOc1ccc2c(n1)CCN(C(=O)c1cccc(OC)c1OC)C2 | ? | - | - | - | - | . | . | .
O=C(Nc1c(C(=O)Nc2ccc(F)cc2)oc2ccccc12)c1cc2ccccc2o1 | . | . | . | . | . | - | - | 7.85µM
COc1ccc(-c2cn3nc(SCC(=O)Nc4ccccc4F)ccc3n2)cc1 | . | . | . | . | . | ? | - | ?
COc1ccc(C(=O)N2CCCN(c3ccc4nnc(C5CC5)n4n3)CC2)cc1 | - | . | . | - | . | . | . | .
O=C(Nc1ccc(-c2nc3ccccc3s2)c(O)c1)c1ccccc1 | . | . | . | . | . | - | - | -
O=C(NCc1ccc(C(F)(F)F)cc1)C1CN(C2CCCC2)C(=O)N1 (stereo not given) | ? | . | - | - | . | . | . | .
CSCC(=O)N[C@H]1CCN2C(=O)c3cc(/C=C/c4ccccc4)ccc3NC(=O)[C@H]12 | ? | 11µM | - | - | - | - | - | ?
CCCS(=O)(=O)N1CCC(Oc2ccc(-c3noc(-c4ccccc4)n3)cc2)C1 (stereo not given) | ? | ? | - | ? | - | . | . | .
CN1CC(=O)N(C2CCNCC2)Cc2c1ncnc2N1CCc2ccccc2C1 | - | . | - | - | . | . | . | .
NC(=O)[C@@H]1CCCN1C(=O)c1ccc2oc(-c3cccc(F)c3)nc2c1 | ? | 11µM | -[11.5 µM] | ? | - | - | - | -
O=C(NCc1ccc2c(c1)OCO2)C1CCCN(Cc2cccc(-c3ccc(F)cc3F)c2)C1 (stereo not given) | ? | . | - | ? | . | . | . | .
Cc1ncc(CC(=O)NCc2ccc3[nH]c(-c4ccccc4F)c(C)c3c2)c(=O)[nH]1 | ? | 12.6µM | - | ? | - | - | - | ?
Cc1ccc(Nc2cc(-c3cccc(N4C(=O)c5ccccc5C4=O)c3)ncn2)cc1NS(C)(=O)=O | . | . | - | . | . | . | . | .
Cc1c(-c2ccccc2)[nH]c2c(CNC(=O)C3=NN(C)C(=O)CC3)cc(Cl)cc12 | 45µM | 4µM | - | 45µM | - | - | - | ?
CCCNC(=O)Cn1c(C)ccc(NC(=O)Nc2ccc(OC)cc2)c1=O | - | 4µM | - | ? | - | ? | ? | 6.2µM
O=C(Nc1ccccc1-c1nc2ccccc2s1)c1ccc(F)cc1 | . | . | . | . | . | - | - | -
CN(C)c1cccc(C(=O)NC2CCN(c3cc(-c4ccc(Cl)cc4)[nH]n3)C2)c1 (stereo not given) | ? | 13µM | - | ? | - | - | ? | ?
SMILES | HEK cytotox | FLuc inh-1 | GPT2 inhibitor | 3T3 cytotox | NPR1 antag | FLuc SDR no ATP | FLuc SDR ATP | FLuc inh-2
O=C(NCCCc1ccccc1)c1ccc2nc(-c3ccncc3)oc2c1 | ? | . | - | ? | . | . | . | .
Cc1cc(-c2nc3cc(F)ccc3s2)ccc1NC(=O)[C@@H](N)CCCCN | . | . | - | . | . | - | ? | 2.5µM
Cc1ccc(C2=NC(c3ccccc3)=Nc3ccc(Cl)cc3N2)cc1 | . | . | . | . | . | - | - | -
Cc1cccc2c1O[C@H]1[C@H](CO)CN([S+](=O)([O-])c3cccs3)[C@@H]21 | ? | . | . | - | . | . | . | .
CC1=C[C@@H](CNC(=O)CCCC(=O)O)[C@H](C(C)C)C[C@H]1Cc1nc2ccncc2[nH]1 | - | - | - | - | - | . | . | .
CN1c2cc(C(=O)Nc3ccc4c(c3)OCCO4)ccc2C(=O)N2CCCCC21 (stereo not given) | ? | 7.9µM | - | ? | - | ? | ? | 9.9µM
COc1ccc(/C=C/c2ccc3c(c2)C(=O)N2CC[C@H](NC(=O)COCC(=O)O)[C@H]2C(=O)N3)cc1 | ? | 7.9µM | - | ? | - | ? | ? | 9.9µM
Cc1cccc(-c2nnc(SCCC(=O)O)o2)c1 | . | . | . | . | . | - | ? | 4.95µM
Cc1ccc(C(=O)Nc2cccc(C(=O)O)c2)cc1 | . | . | . | . | . | 12.4µM | 0.0495µM | 0.0556µM
COc1ccc(-c2nc3c4cnn(-c5ccccc5F)c4ncn3n2)cc1 | . | . | . | . | . | - | - | ?
c1ccc(COc2cccc(-c3nc4ccccc4s3)c2)cc1 | . | . | . | . | . | - | - | 5µM
Cc1ccc(-c2cc(N3CCC(CNC(=O)c4ccc5nc[nH]c5c4)CC3)n[nH]2)cc1 | ? | 14.1µM | ? | ? | - | - | - | ?
Nc1c(C(=O)Nc2ccc(C(=O)O)cc2)sc2nc3c(cc12)CCCC3 | . | . | . | . | . | 11.1µM | 0.248µM | 0.176µM
Cc1noc(C)c1[S+](=O)([O-])N1CCC(C(=O)N2CCC(N3CCCC3=O)CC2)CC1 | - | . | - | - | . | . | . | .
CCOc1ccc(NC(=O)Nc2cccc(C(=O)O)c2)cc1 | . | . | . | . | . | 4.42µM | 0.007µM | 0.0088µM
COc1ccc(-c2ncc3c(n2)OCCN(C)C3=O)cc1F | . | . | . | . | . | ? | ? | 18µM
Fc1ccc(Cc2cn3cc(-c4ccc(Cl)cc4)nc3s2)cc1 | . | . | . | . | . | - | - | ?
CC(C)(C)c1ccc(-c2cc(C[C@H]3CNCC[C@H]3CC(=O)N3CCN(c4ccc(F)cc4)CC3)no2)cc1 | ? | - | - | ? | - | . | . | .
